# Source: PubChem
# Vif-APOBEC3G blk – blocks the Vif interaction with human APOBEC3G | Q9HC16 | HeLa A3G-eYFP + Vif (tagged APOBEC3G with the HIV-1 protein that degrades it), YFP fluorescence, overnight | Potency, µM (top dose mostly 46.1 µM), for the others: at the top dose activity, negative = active, most hits filed as inhibitors | hit rate 0.076% among 410,000 | AID 602310; also: potency is read from the fitted curve at half-maximal effect; % is scaled to controls: 0 for no effect and ±100 for the full control effect; nearly all actives have a fitted effect of over 60% in size
# Target sequence (Q9HC16 whole entry, looked up): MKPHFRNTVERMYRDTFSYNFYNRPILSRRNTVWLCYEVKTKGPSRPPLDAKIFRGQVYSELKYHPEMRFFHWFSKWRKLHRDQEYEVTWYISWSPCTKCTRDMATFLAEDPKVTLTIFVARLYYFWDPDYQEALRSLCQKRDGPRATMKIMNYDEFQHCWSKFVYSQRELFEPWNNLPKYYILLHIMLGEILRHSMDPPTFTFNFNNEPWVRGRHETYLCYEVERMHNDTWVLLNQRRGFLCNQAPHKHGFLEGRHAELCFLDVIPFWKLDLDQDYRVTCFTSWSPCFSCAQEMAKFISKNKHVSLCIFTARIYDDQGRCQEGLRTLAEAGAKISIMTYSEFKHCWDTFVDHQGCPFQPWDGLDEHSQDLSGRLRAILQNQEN
#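 HeLa cells stably expressing Vif and C-terminally eYFP-tagged A3G, seeded overnight at 37 deg C, then exposed to compound by pintool overnight at 37 deg C. Rise in yellow fluorescence (Ex 488/Em 500-530, Acumen) marks blocked Vif-driven A3G degradation.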
# GRP78 ERSR act – inducers of ER stress response in human glioma cells; U87-MG GRP78 promoter luciferase reporter, 16 h; Potency, µM, for the others: top-dose activation, most hits filed as activators; hit rate 0.02% among 420,000; AID 602332; also: potency is read from the fitted curve at half-maximal effect; series mostly up to about 76 µM; % of control where 0% means no effect; nearly all actives have a fitted effect of over 35% in size
#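 Stably transfected U87-MG human glioma cells carrying a GRP78-based luminescent sensor were seeded at 1000 cells/well, pin-dosed with compounds and incubated 16 h. Luciferase reagent was then added, and end-point luminescence was read after 10 min at room temperature.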
# TRPML1 blocker – blocks the human TRPML1 channel; activity change, negative = inhibition, % (no concentration beside the values); TRPML1-inducible cells, Ca2+ dye fluorescence, FDSS; hits give low values; inhibition of EC80 agonist-evoked calcium signal; hit rate 0.02% among 390,000; AID 624415; in the data active = activity change below about -50%; inconclusive = between about -30% and that limit;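 also: stimulus is agonist 54-4 at its EC80 concentration; % is scaled to controls: 0 for no effect and ±100 for the full control effect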
#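 Tet-induced TRPML1-DL cells loaded with Ca8 no-wash calcium dye were read kinetically on FDSS. Compound addition was followed by EC80 agonist 54-4 (4 uM final); inhibition was read over 110 s.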
# 12-LOX inh – blocks human arachidonate 12S-lipoxygenase | purified 12hLO, xylenol orange hydroperoxide absorbance | AID 1671190 | Potency, µM (series often up to 108 µM), without a hit: at the highest dose activity change, negative = inhibition, most hits filed as inhibitors | hit rate 1.1% among 580,000 | P18054; also: potency is read from the fitted curve at half-maximal effect; % is scaled to controls: 0 for no effect and ±100 for the full control effect
#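 Hydroperoxide product was detected by ferrous iron/xylenol orange as the 573 to 405 nm absorbance ratio. Arachidonic acid at 40 uM (final) was turned over for 30 min at room temperature by 150 nM human 12hLO, pH 7.0 Hepes buffer, after 15 min compound preincubation.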
# Vif-APOBEC3F blk – inhibitors of Vif-A3F interaction; hit rate 0.2% among 390,000; Potency, µM (titrated, usually from 46.1 µM), for the others: at the highest dose activity, negative = active; HeLa A3F-eYFP + Vif (tagged APOBEC3F with the HIV-1 protein that degrades it), YFP fluorescence increase; also: potency is read from the fitted curve at half-maximal effect; % of control where 0% means no effect; nearly all actives have a fitted effect of over 65% in size
#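 HeLa cells stably expressing A3F-eYFP plus Vif, plated and incubated overnight at 37 deg C, then exposed to compounds overnight at 37 deg C. Blocked degradation read as raised yellow fluorescence (Ex 488/Em 500-530).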
# TRPML1 ag – agonists of human TRPML1 channel. Q9GZU1. TRPML1-expressing cells, Ca2+ dye fluorescence, FDSS. AID 624414. hit rate 0.12% among 410,000. activation, % (concentration not given with the values); in the data active = activation above about 50%; inconclusive = mostly about 30% to 49%; also: 0% is about no effect
#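 Cells: TRPML1-DL, 1X Tet inducer, ~16 h at 37 degrees C/5% CO2. Dye: ABD Ca8 no-wash + quencher, 45-90 min RT. Read: 10 s baseline, compound add, 110 s agonist phase; 54-4 EC80 (4uM final), 110 s antagonist phase.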
# Numbers without * were called inactive; i = inactive; ? = inconclusive; nt = no result given. Rows were chosen to be rich in hits. Some 1.3% of all compounds tested hit in one or more screens of this group. Unless noted, calls follow the shape of the dose curve; as a rule, active = well fitted curve in the direction sought with a large enough effect; inconclusive = small, poorly fitted or top-dose-only effect, or another doubt; inactive = no such curve, though single readings can be large; an effect the other way counts as inactive or inconclusive.
SMILES,Vif-APOBEC3G blk,GRP78 ERSR act,TRPML1 blocker,12-LOX inh,Vif-APOBEC3F blk,TRPML1 ag
Cc1cccc(C(=O)NC(=S)NNC(=O)c2ccccc2Cl)c1,-2%,?,18,40µM*,-7%,68*
CCNC(=O)C1CCCN(C(=O)c2cccs2)CC1 (stereo not drawn),1%,-1%,nt,23%,nt,0
CC(=O)c1ccc(C(=O)O)s1,nt,nt,nt,16µM*,nt,nt
CC(C)(C)c1ccc(C(=O)NCCC(=O)N2CCN(c3ncccn3)CC2)cc1,1%,5%,-14,3%,nt,69*
Cc1cc(C)cc(NC(=S)NC(=O)C2CC2)c1,0%,0%,-2,?,13µM*,0
c1ccc(-c2c3c(nc4ccccc24)CCSC3)cc1,nt,nt,nt,9%,nt,nt
CC(C)NC(=O)c1cccc2c1CCCN2CC(=O)NC1CCCC1,nt,nt,nt,-18%,nt,nt
CC(C)c1nc2c(c(-c3ccc(O)cc3)n1)CN(Cc1cccc(C(F)(F)F)c1)CC2,nt,nt,nt,1%,nt,nt
Cc1nc(-c2ccc3c(c2)-c2ccccc2C3)cs1,nt,nt,nt,0.32µM*,nt,nt
COc1cccc(NC(=S)N/N=C2/CCCCc3ccccc32)c1,2%,1%,-4,45µM*,-1%,1
O=C(Nc1cccc2[nH]ccc12)C(=O)N1CCCC1,nt,nt,nt,2%,nt,nt
Oc1cc2c(cc1C(c1ccc(Cl)c(Cl)c1)N1CCCC1)OCO2 (stereo not drawn),-13%,-3%,25,4.5µM*,-8%,0
CCc1nnc(NS(=O)(=O)c2ccc(NC(=O)c3ccccc3)cc2)s1,2%,1%,22,2%,0%,0
CCNc1c(NC(=O)c2cccc(Cl)c2)c(=O)oc2ccccc12,nt,nt,nt,10%,nt,nt
BrC(=C\c1ccccc1)/C=N/Nc1ccc2nncn2n1,-19%,8%,-5,-12%,-13%,1
O=C(NCCc1ccccn1)c1ccc2c(c1)-c1ccccc1C2,nt,nt,nt,34%,nt,nt
CCC(=O)NNc1ccc(Br)cc1,-11%,-3%,-2,-19%,-6%,0
O=C(c1c[nH]c2ccccc12)N1CCN(C(=O)C2CC2)CC1,nt,nt,nt,-6%,nt,nt
COC(=O)c1cc(-c2ccc(C)o2)nc2ccccc12,-6%,-1%,-13,6.3µM*,-28%,3
CCc1c(-c2ccc(Cl)cc2)ncn1Cc1cccc(-c2ccccc2)c1,nt,nt,nt,8.9µM*,nt,nt
COc1ccc(C(=O)C(Br)C(=O)c2ccc(OC)cc2)cc1,nt,nt,nt,6.3µM*,nt,nt
CCOc1ccccc1Nc1nc(-c2sc(NC(=O)c3ccco3)nc2C)cs1,-4%,0%,4,-15%,3%,0
CC(=O)OCCn1c2nc(=O)[nH]c(=O)c-2nc2cc(C)c(C)cc21,13%,-5%,-22,-12%,-19%,117*
O=C1CC(=C(c2ccccc2)c2ccccc2)C(=O)N1CCCCN1CCN(c2ccccc2)CC1,2%,-5%,-11,40µM*,3%,0
COc1cc(OC)cc(C(=O)N2CCC3(CC2)NC(=O)N(Cc2ccccc2)C3=O)c1,nt,nt,nt,8%,nt,nt
SMILES,Vif-APOBEC3G blk,GRP78 ERSR act,TRPML1 blocker,12-LOX inh,Vif-APOBEC3F blk,TRPML1 ag
Cc1ccc(Cl)cc1NC(=O)C(=O)c1cn(CC(=O)N2CCOCC2)c2ccccc12,nt,nt,nt,32%,nt,nt
O=C(NCc1ccc(F)cc1)c1cccc2c1C(=O)c1ccc(N3CCC(Cc4ccccc4)CC3)cc1S2(=O)=O,?,-2%,6,-2%,25µM*,4
O=C(Cc1cccs1)OCC(=O)c1ccccc1,nt,nt,nt,40µM*,nt,nt
Cc1nc(CCNC(=O)C2CNCCO2)sc1C (stereo not drawn),nt,nt,nt,8.9µM*,nt,nt
Cc1nn(-c2nc(CC(=O)Nc3cccnc3)cs2)c(C)c1Cc1ccccc1,nt,nt,nt,-22%,nt,nt
COc1cc(/C=C(/C#N)c2ccc(Cl)cc2)cc(OC)c1OC,nt,nt,nt,-5%,nt,nt
CN(C)S(=O)(=O)c1cccc(NC(=S)NNC(=O)c2cc3ccccc3cc2O)c1,1%,4%,2,35µM*,5%,0
COc1ccc(NC(=O)COc2ccc3c(C)c(C)c(=O)oc3c2)cc1OC,nt,nt,nt,3%,nt,nt
